From PubChem BioAssay AID1117319 (Southern Research Institute, 2015) come the findings set out here.

Values joined by “and” are separate entries in the source; they are usually repeats but may differ in a detail not shown here. Equal values may be shown once. Screen size: about 260,000 compounds; about 1,500 (0.58%) were called active. Not shown: some 5% with an inconclusive outcome.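 Rule for the calls: active = inhibition above a set limit at one or more doses, reproduced on every date tested; inconclusive = results disagree between test dates, or hit never tested in dose response; inactive = the rest.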 Only a sample is shown. Measured potencies and affinities stand elsewhere.

The experiment addresses Virion infectivity factor (Human immunodeficiency virus type 1 group M subtype B (isolate BH10)) + Virion infectivity factor (Human immunodeficiency virus type 1 group M subtype B (isolate BRU/LAI)) + Virion infectivity factor (Human immunodeficiency virus type 1 group M subtype B (isolate PCV12)) + Virion infectivity factor (Human immunodeficiency virus type 1 group M subtype B (isolate HXB2)) + DNA dC->dU-editing enzyme APOBEC-3G (Homo sapiens) (UniProt P69720+P69721+P69722+P69723+Q9HC16). Put plainly: HIV-1 Vif–A3G interaction blockers – biochemical, TR-FRET, GST-Vif 1-94, biotin-A3G peptide, dose response retest, primary screen (AID 1117319).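 Note: Vif residues 1-94 fused to GST binding biotinylated APOBEC3G peptide 110-148; 0% = full assay without inhibitor and 100% = GST in place of GST-Vif.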 Conditions: TR-FRET GST-Vif / biotin-A3G peptide binding; active compounds read high. In general terms: In TR-FRET formats the signal depends on donor and acceptor labels being close together.
A word on the inhibition: it is the drop in the measured response relative to a control, in per cent. Consider `CCCn1c(C)cc(-c2csc(N)n2)c1C`, for which the inhibition is 11.8% (inactive). With `C=CCn1c(C)cc(-c2csc(NCC)n2)c1C` the figure was 32.5% (inactive); with `COc1ccc(N2C3=C(CC4=C2CC(C)(C)CC4=O)C(=O)CC(C)(C)C3)cc1`, 24.6% (inactive) and 5.22% (inactive). With `COc1ccc(-n2ccc(=O)c3c2CCCC3=O)cc1` the figure was 9% (inactive). The value for `Nc1cc(=O)[nH]c(SCc2ccc(Cl)cc2Cl)n1` was -1% (inactive); that for `CCN(CC(=O)Nc1ccccc1C(F)(F)F)C(=O)Cn1c(=O)cnc2ccccc21` was -3.46% (inactive). For the compound `O=c1[nH]c2sc3c(c2c2nncn12)CCCC3`, the inhibition was 24.3% (inactive). With `Cc1nc2sc3c(c2c(=O)o1)CCC3` the figure was 11.5% (inactive). Take `Cc1cccnc1NC(=O)c1ccc(S(=O)(=O)N2CCCCCC2)cc1`: the inhibition was -2.42% (inactive).

For the compound `Cc1ccc(CN2CCC[C@]3(N[C@H](c4ccc(C(F)(F)F)cc4)[C@@H]4C(=O)N(Cc5ccccc5)C(=O)[C@@H]43)C2=O)cc1`, the inhibition is 5.48% (inactive).

For `CCn1c2ccccc2c2nc3cc(S(=O)(=O)N4CCOCC4)ccc3nc21`, the inhibition was 2.64% (inactive).

As to `Nc1nc2cc(S(=O)(=O)N3CCOCC3)ccc2o1`, the inhibition was -2.39% (inactive). The value for `O=C(OCn1nnc2ccccc2c1=O)c1cccnc1Cl` was 0.6% (inactive). With `COc1nc(NCCC2=CCCCC2)nc(OC)n1` the figure was -1.44% (inactive); with `CCOC(=O)N1CCN(C(=O)c2cc(C)no2)CC1`, -3.25% (inactive); with `CC(=O)N/C(=C\c1ccccc1)C(=O)OCC(=O)N(CC(C)C)c1c(N)n(Cc2ccccc2)c(=O)[nH]c1=O`, 4.02% (inactive). In the case of `Cc1csc(NC(=O)CSc2nncn2C)n1`, the inhibition was 7.24% (inactive).

Regarding `CC(C)CC(=O)Nc1ncc([N+](=O)[O-])s1`, the inhibition was 8.92% (inactive). Turning to `COc1ccc(C(=O)OCC(=O)Nc2ncc([N+](=O)[O-])s2)cc1OC`, the inhibition is 5.33% (inactive). Turning to `O=C(COC(=O)c1cccc([N+](=O)[O-])c1)Nc1ncc(Br)s1`, the inhibition is 1.23% (inactive). `C=CCn1c(SCC(=O)NCc2ccc3c(c2)OCO3)nc2scc(-c3ccccc3)c2c1=O`: the inhibition is -40.6% (inactive). The value for `Cc1ccsc1C(=O)Nc1nc2ccccc2[nH]1` was -12.8% (inactive); that for `COc1ccc(NC(=O)C2(c3ccc(NC(=O)c4ccc(OC)c(OC)c4)cc3)CCCC2)cc1` was 0.05% (inactive). With `O=C(Nc1ccc(Br)cn1)C1CCCN1S(=O)(=O)c1ccccc1` (stereo not given) the figure was 4.08% (inactive); with `CC1=CCC2C(=O)N(c3nc4ccccc4n3C)C(=O)C2C1` (stereo not given), 24.7% (inactive); with `Cc1cccc(N2C(=O)CC(N(O)c3ccccc3)C2=O)c1` (stereo not given), 3.45% (inactive). The value for `O=C(/C=C/c1cccs1)N1CCN(c2ccccc2)CC1` was -0.91% (inactive); that for `O=C(/C=C/c1cccs1)N1CCN(c2ccc(F)cc2)CC1` was 3.81% (inactive); that for `COC(=O)CC1C(=O)NCCN1C(=S)NC(=O)c1ccccc1[N+](=O)[O-]` (stereo not given) was 13.4% (inactive).

As to `COc1ccc2c(c1)c(=O)oc1cc(OCC(=O)NC3CC3)ccc12`, the inhibition is -2.02% (inactive). Turning to `COc1ccc2c(c1)c(=O)oc1cc(OCC(=O)N3CCCC(C)C3)ccc12` (stereo not given), the inhibition is -1.48% (inactive). With `CCCOC(=O)c1ccc(NC(=O)c2ccccc2[N+](=O)[O-])cc1` the figure was -4.31% (inactive); with `CCN(CC)S(=O)(=O)c1ccc(C(=O)OC2CCCCC2CN(C)C)cc1` (stereo not given), -1.05% (inactive); with `COc1ccc(CCNS(=O)(=O)CCNC(=O)c2ccccc2)cc1`, -6.03% (inactive). With `CC(/C=C/c1ccc(C)o1)=C\C(=O)O` the figure was 2.74% (inactive); with `CC(/C=C/c1ccc(Cl)o1)=C\C(=O)O`, 27.4% (inactive). The value for `O=C1C2C3CCC(C3)C2C(=O)N1CNc1ccccc1` (stereo not given) was -1.35% (inactive). On to `Cc1ccc2[nH]c(=O)c(CN(C(=O)c3cccc([N+](=O)[O-])c3)C(C)(C)C)cc2c1`, for which the inhibition was -6% (inactive). Regarding `CN(Cc1ccccc1)S(=O)(=O)c1ccc(Cl)c(C(=O)NCCCN2CCOCC2)c1`, the inhibition was -5.26% (inactive).

`CC(C)CN1C=C2C(=O)C(C)(OC(=O)C3CCCC3)C(=O)C=C2C=C1c1ccsc1` (stereo not given): the inhibition was 28.7% (inactive).

As for `CC1(OC(=O)CCc2ccccc2)C(=O)C=C2C=C(c3ccc(C#N)cc3)N(CC3CC3)C=C2C1=O` (stereo not given), the inhibition was -1.42% (inactive). As to `CC1(OC(=O)C2CCCC2)C(=O)C=C2C=C(c3ccsc3)N(C(CO)CO)C=C2C1=O` (stereo not given), the inhibition was 15.2% (inactive). Take `CC1(OC(=O)CCc2ccccc2)C(=O)C=C2C=C(c3ccc(C#N)cc3)N(C(CO)CO)C=C2C1=O` (stereo not given): the inhibition is 0.31% (inactive).

As to `COc1ccc(-c2ccc(SCC(=O)N3CCOCC3)nn2)cc1OC`, the inhibition is 2.85% (inactive). As for `COc1ccccc1OCCCC(=O)Nc1nnc(C2CCCO2)s1` (stereo not given), the inhibition is -0.39% (inactive). Regarding `Cc1nn2c(=S)[nH]nc2[nH]c1=O`, the inhibition is 14.1% (inactive).

As to `Cc1n[nH]c(=S)n(/N=C/c2cccs2)c1=O`, the inhibition is -1.81% (inactive). With `COC(=O)[C@H]1C[C@@H]1[C@H](NC(=O)OCc1ccccc1)c1ccccc1` the figure was -8.43% (inactive); with `COC(=O)[C@H]1C[C@@H]1[C@H](NC(=O)[C@H]1C[C@@H]1[C@H](NC(=O)OCc1ccccc1)c1ccccc1)c1ccccc1`, 25.9% (inactive).

With `Cc1ccc2cc3cc(C(=O)NCCCN4CCCC4)oc3nc2c1`, the inhibition was -1.36% (inactive).

As to `O=C(O)C1=NN(c2ccccc2)C(=O)C1`, the inhibition was 13.7% (inactive). Take `CC1=NN(c2cc(Cl)c(S(=O)(=O)O)cc2Cl)C(=O)C1`: the inhibition was 8.79% (inactive). With `COCCCn1c(SCC(N)=O)nnc1-c1ccccc1` the figure was 2.76% (inactive). With `C=CCN1C(=O)/C(=C/c2ccsc2)SC1=S` the figure was 21.3% (inactive); with `COc1ccc(CN(CC(=O)NC2CCCC2)C(=O)c2onc(C(N)=O)c2N)cc1`, 30.2% (inactive); with `COc1cccc(CN2C(=O)CN(C3CCCCC3)C(=O)C2c2ccc(F)cc2)c1` (stereo not given), 1.82% (inactive).

For `CC1=CC(C)(C)Nc2ccc(OC(=O)CN3C(=O)c4ccccc4C3=O)cc21`, the inhibition was 19.2% (inactive). With `CC1=CC(C)(C)Nc2ccc(OC(=O)c3ccco3)cc21` the figure was 16.4% (inactive); with `CC1=CC(C)(C)Nc2ccc(OC(=O)CCN3C(=O)c4ccccc4C3=O)cc21`, 3.55% (inactive); with `Cc1ccc(OC(=O)c2cccnc2)cc1`, -1.57% (inactive).
